# In PubChem BioAssay (NCI):
# This is part of a sample that, as a whole, favours compounds with a hit. Of some 83,000 tested, about 20% had one in any assay.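 Negative percent growth values reflect cell death: -40 means 40% of the cells present at the start died, and -100 means all died.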 Unmarked numbers belong to inactive results. Active and inactive are the calls of the source. How the source made its calls: active means growth percent below 10; inactive means the rest.
# Legend:
# Experiment in all cases: NCI-60 one-dose screen, 48 h (100 = growth as untreated, 0 = no growth, -100 = all killed)
# [1] = test system: NCI-H23 lung; settings: 10 µM unless noted
# [2] = test system: NCI-H226 lung; settings: 10 µM unless noted
# [3] = test system: NCI-H322M lung; settings: 10 µM unless noted
# [4] = test system: HOP-62 NSCLC; settings: 10 µM unless noted
# [5] = test system: NCI-H460 lung; settings: 10 µM unless noted
# [6] = test system: HOP-92 NSCLC; settings: 10 µM
# [7] = test system: NCI-H522 lung; settings: 10 µM unless noted
# [8] = test system: A549/ATCC NSCLC; settings: 10 µM unless noted
# [9] = test system: 786-0 renal; settings: 10 µM unless noted
# [10] = test system: COLO 205 colon; settings: 10 µM unless noted
# [11] = test system: DU-145 prostate; settings: 10 µM unless noted
# [12] = test system: K-562 leukemia; settings: 10 µM unless noted
# [13] = test system: MALME-3M melanoma; settings: 10 µM unless noted
# [14] = test system: MDA-MB-231 breast; settings: 10 µM unless noted
# [15] = test system: RXF 393 renal; settings: 10 µM unless noted
# [16] = test system: SF-268 CNS; settings: 10 µM unless noted
# [17] = test system: SF-295 CNS; settings: 10 µM unless noted
# [18] = test system: SF-539 CNS; settings: 10 µM unless noted
# [19] = test system: UACC-257 melanoma; settings: 10 µM unless noted
Compound,growth [1],growth [2],growth [3],growth [4],growth [5],growth [6],growth [7],growth [8],growth [9],growth [10],growth [11] [%],growth [12],growth [13],growth [14],growth [15],growth [16],growth [17],growth [18],growth [19]
O=[N+]([O-])c1cc(/C=N/Nc2nc(N/N=C/c3ccc(Cl)c([N+](=O)[O-])c3)nc(N3CCCCC3)n2)ccc1Cl,81.8%,61.4%,71.3%,43.7%,98.7%,123%,51.9%,111%,109%,100%,29.6,31.7%,101%,48.3%,99.9%,64.9%,93.2%,36.3%,51.1%
COc1cc(OC)c(/C=C/S(=O)(=O)Cc2ccc(OC)c(NC(=O)CCC(=O)NO)c2)c(OC)c1,16.6%,27.2%,47.8%,25.3%,6.85% (active),63.5%,-6.54% (active),24.6%,28.5%,-53.6% (active),14.4,12.6%,64.1%,26%,6.03% (active),30.4%,8.21% (active),-4.79% (active),59.5%
COc1c(N2CC3CCCNC3C2)c(F)cc2c(=O)c(C(=O)N/N=C/c3ccc(F)cc3)cn(C3CC3)c12 (centres undefined),87.9%,109%,93.3%,98.9%,97.6%,50.2%,94.1%,91.5%,69.2%,96.3%,102,18.9%,86.3%,82.3%,–,82.9%,97.7%,87.7%,79.5%
COc1ccc(NC(=O)CSc2nnc(-c3ccc4nc(-c5ccccc5)[nH]c4c3)o2)cc1,96.3%,96.2%,98%,101%,99.8%,99.4%,94.2%,101%,96.3%,108%,104,84.2%,99.2%,97.1%,–,101%,102%,96.2%,106%
CCn1c(SCC(=O)Nc2cccc(C(=O)/C=C/c3ccccc3Cl)c2)nc2ccccc2c1=O,69.5%,81.9%,90.5%,93.7%,95.7%,72.7%,85.3%,78.6%,95.6%,114%,77.8,53%,103%,87.1%,–,88%,91.4%,90.4%,110%
N/C(=N\C(N)=N\c1nc2ccccc2s1)c1ccc(C(F)(F)F)cc1,39%,69.6%,100%,91%,22.6%,82.1%,88.1%,6.31% (active),93%,119%,80.1,76.6%,101%,84.5%,–,74.3%,69%,98.7%,115%
CCCCCc1ccc(S(=O)(=O)Nc2cc(-c3csc(NC(=O)CN4CCN(CCO)CC4)n3)ccc2OC)cc1,71.3%,82.9%,52.3%,78.7%,-14% (active),46.8%,45.7%,43.4%,-51.5% (active),-21.4% (active),49.1,2.84% (active),-80.9% (active),12.6%,–,59.8%,-23.1% (active),-69.2% (active),-31.4% (active)
COc1c(N2CC3CCCNC3C2)c(F)cc2c(=O)c(C(=O)N/N=C/c3c[nH]c4ccccc34)cn(C3CC3)c12 (centres undefined),102%,107%,105%,109%,107%,79.6%,107%,102%,95.1%,107%,104,3.26% (active),118%,95.3%,–,91.9%,110%,88.2%,121%
COc1cc(Cn2cc3c(c2)-c2onc(CN4CCOCC4)c2CC3)cc(OC)c1OC,94.6%,87.1%,100%,95.6%,111%,89.7%,86%,101%,100%,114%,113,72.5%,91.8%,82.6%,–,99.7%,93%,99.2%,101%
COc1c(N2CC3CCCNC3C2)c(F)cc2c(=O)c(C(=O)N/N=C/c3ccccc3)cn(C3CC3)c12 (centres undefined),90.7%,103%,94%,96.6%,98.7%,75.3%,109%,101%,66.6%,97.5%,104,54.1%,94.1%,94.9%,–,85.2%,104%,83.7%,106%
O=C(NNc1nc2cc(F)ccc2n2c(CN3CCC(O)C3)ccc12)c1cnccn1 (centres undefined),20.2%,18.8%,24.8%,14.6%,5.14% (active),23.2%,-0.38% (active),15.2%,16.2%,8.58% (active),24,11.8%,12.1%,34.2%,–,22.6%,4.11% (active),10.1%,7.04% (active)
CS(=O)(=O)Nc1cc(-c2ccc3ncc(C#N)c(Nc4cccc(Cl)c4F)c3c2)cnc1Cl,8.28% (active),10.4%,-10.2% (active),-8.87% (active),6.34% (active),-25% (active),1.54% (active),4.61% (active),4.98% (active),-74.5% (active),11.9,21.8%,-32.5% (active),-8.64% (active),–,-10.1% (active),-10.9% (active),-24.4% (active),2.63% (active)
Cc1ccc(-c2nnc(SCc3ccc(O)c4ncccc34)n2-c2ccccc2)cc1,15.6%,24.4%,19.6%,10.6%,-15.8% (active),-12.5% (active),-5.09% (active),11.3%,25%,25.6%,30.2,6.04% (active),3.77% (active),23.6%,-0.61% (active),14.8%,-10.3% (active),5.11% (active),-7.27% (active)
COc1ccc(Oc2ccc(/C=N/NC(=O)CSc3nc4ccccc4c(=O)n3-c3ccc(Cl)cc3)cc2)cc1,41.6%,79.7%,84.7%,73.3%,11.2%,77.3%,51.3%,47%,25.2%,72.8%,49.2,58.4%,63.9%,46.7%,–,57.9%,67.7%,32.2%,94.7%
COc1cc(-c2nnc(SCc3ccc(O)c4ncccc34)n2-c2ccccc2)cc(OC)c1OC,9.25% (active),8.85% (active),19.2%,6.41% (active),-29.8% (active),-12.5% (active),-8.34% (active),0.31% (active),8.31% (active),10.1%,15.2,4.83% (active),-4.75% (active),24.7%,–,8.87% (active),0.13% (active),0.686% (active),-18.1% (active)
O=C(O)c1ccc(-n2cc(CNc3cc(F)c(F)c(F)c3)c(-c3cccc(F)c3)n2)cc1,84.9%,93.9%,97.2%,114%,98.8%,104%,91.5%,77.2%,112%,126%,101,84.3%,67.2%,94.4%,–,106%,37.1%,97.1%,95.1%
COc1ccc(/C=N/NC(=O)c2cn(C3CC3)c3c(OC)c(N4CC5CCCNC5C4)c(F)cc3c2=O)cc1 (centres undefined),85.7%,99%,89.7%,101%,92%,74.5%,102%,98.5%,84.2%,95.1%,93.6,7.92% (active),90.4%,81.1%,–,83.6%,103%,35.5%,106%
